Among the data in PubChem BioAssay (NCI) are growth values, retold here.

SMILES strings stand for the structures. The panel holds about 83,000 compounds, 20% with a hit somewhere; the sample as a whole holds those more often.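 Growth was measured after 48 h exposure to one concentration of compound in 96-well plates. Values under 10 count as active.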 Unmarked numbers belong to inactive results. Calls of active or inactive are those of the source.

What all share (experiment): NCI-60 one-dose screen, 48 h (100 = growth as untreated, 0 = no growth, -100 = all killed)
Assay [1] has as its system NCI-H23 lung. The following applies: 10 µM unless noted.
In assay [2] the test system is NCI-H226 lung. To be noted: 10 µM unless noted.
Assay [3] concerns NCI-H322M lung. To be noted: 10 µM unless noted.
For assay [4], the system named is HOP-62 NSCLC. To be noted: 10 µM unless noted.
Assay [5] deals with NCI-H460 lung. The following applies: 10 µM unless noted.
Assay [6] concerns HOP-92 NSCLC. The following applies: 10 µM.
In assay [7] the test system is NCI-H522 lung. The following applies: 10 µM unless noted.
Assay [8] deals with 786-0 renal. The following applies: 10 µM unless noted.
Assay [9] deals with COLO 205 colon. To be noted: 10 µM unless noted.
The test system of assay [10] is A549/ATCC NSCLC. To be noted: 10 µM unless noted.

As to `O=C(NNc1nc2cc(F)ccc2n2c(CO)ccc12)c1cnccn1`, the growth in assay [1] is 22.8%; in assay [2] it was 16.3%; in assay [3], 22.7%; in assay [4], 5.67% (active); in assay [5] it was 2.22% (active); in assay [6], 11.9%. For the same compound, the growth is 2.58% (active) in [7], 17.4% in assay [8] and 8.65% (active) in [9].

With `O=S(=O)(NCCCNc1nccc(-c2[nH]c(-c3ccccc3)nc2-c2ccc(Cl)c(O)c2)n1)c1cccc2ccccc12`, the growth in assay [1] was 30.6%; in assay [2], 32.9%; in assay [3] it was 50.9%; in [4], 30.9%; in assay [5], 15.5%; in assay [6], 51.4%. Moreover, the growth in [7] was 25.2%; in assay [8] it was 47.9%; in assay [9], 93.8%.

Take `Oc1cccc2ccc(-c3nnc(SCc4ccc(O)c5ncccc45)o3)nc12`: the growth was 3.67% (active) in assay [1]; 35.2% in assay [2]; 39.9% in assay [3]; 25.8% in assay [4]; 1.33% (active) in assay [5]; -16% (active) in assay [6]. The growth was 11.2% in [7], 21.1% in [8] and 31.7% in assay [9].

As for `N#Cc1cccc(NC(=O)c2cc(-c3ccc(F)cc3F)ccc2O)c1`, the growth is 2.72% (active) in [1]; 12% in assay [2]; 10.8% in assay [3]; 20.9% in assay [4]; 5.69% (active) in assay [5]; -24.7% (active) in assay [6]. Also, the growth was 1.9% (active) in assay [7], 13.2% in assay [8] and 95.2% in assay [9].

As for `COc1cc(/C=N/NC(=O)c2cn(C3CC3)c3c(OC)c(N4CC5CCCNC5C4)c(F)cc3c2=O)ccc1O` (centres undefined), the growth was 55.4% in assay [1]; 87.3% in [2]; 55.4% in assay [3]; 96% in assay [4]; -66.6% (active) in assay [5]; 79.5% in assay [6]. Besides, the growth is 46.8% in assay [7], -21.4% (active) in assay [10], -62.2% (active) in assay [8] and 35.6% in assay [9].

In the case of `CN(C)CCNC(=O)c1ccc(-c2nc3ccc4[nH]ncc4c3c3c2COCC3)cc1`, the growth in assay [1] is -5.76% (active); in assay [2], 9.31% (active); in assay [3], 2.32% (active); in assay [4], 5.23% (active); in [5], 6.12% (active); in [6] it was -24.1% (active). Also, the growth is -46% (active) in assay [7], 38.5% in assay [10], 22.6% in assay [8] and -52.3% (active) in [9].

Take `CNC(=O)c1cc(-c2ccc(NC(=S)Nc3cc(C(F)(F)F)cc(C(F)(F)F)c3)cc2)nc2cccnc12`: the growth in assay [1] was 93.7%; in assay [2] it was 87.8%; in assay [3], 111%; in assay [4], 79.2%; in assay [5] it was 92.1%; in assay [6], 76.8%. For the same compound, the results for the growth in assay [10], in assay [8] and in assay [9] were 88.3%, 89.3% and 110%, respectively.

For `ClC(Cl)c1nc(-c2ccco2)n2nc(-c3ccccc3)cc2n1`, the growth in [1] was 49.8%; in [2], 97.5%; in assay [3], -19.4% (active); in assay [4], -1.03% (active); in [5], -22.1% (active); in [6] it was -9.05% (active). In addition, the growth in assay [7] was 91.3%; in assay [10] it was -2.21% (active); in assay [8], 69.3%; in [9], -17% (active).

Regarding `C=CCn1c(SCC(=O)Nc2ccc(C(=O)/C=C/c3ccc(C)cc3)cc2)nnc1-c1c[nH]c2ccccc12`, the growth in [1] is 97.7%; in [2], 78.1%; in assay [3] it was 97.1%; in [4], 94.4%; in assay [5], 102%; in assay [6], 86.3%. Also, the growth in assay [7] was 81.3%; in [10], 75.9%; in assay [8], 103%; in assay [9], 112%.

As to `COc1cc(/C=C2\C(=O)Nc3ccccc32)ccc1OCc1ccc(Cl)cc1`, the growth in assay [1] is 93.3%; in assay [2] it was 96.6%; in assay [3], 99.7%; in [4], 101%; in assay [5], 41.1%; in [6] it was 112%. The growth in assay [7] was 95.8%; in assay [10], 107%; in [8], 106%; in assay [9], 116%.

`CCc1ccc(SC2c3ccc(N(CC)CC)cc3Oc3nc(N)c(C#N)c(N)c32)cc1` (centres undefined): the growth is -85.1% (active) in [1]; -84.1% (active) in assay [2]; -76.6% (active) in assay [3]; 3.17% (active) in assay [4]; -58.3% (active) in assay [5]; -44.1% (active) in assay [6]. Also, the growth was -38.4% (active) in [7], -0.807% (active) in [10], -89.2% (active) in assay [8] and -52.8% (active) in assay [9].

`c1ccc(C(c2nc3ncncc3[nH]2)N2CSc3nc4ccccc4n3C2)cc1` (centres undefined): the growth is 107% in [1]; 98.7% in assay [2]; 106% in assay [3]; 96.6% in assay [4]; 107% in assay [5]; 91.5% in [6]. Also, the growth in assay [7] was 98.2%; in assay [10], 107%; in assay [8], 101%; in assay [9], 110%.

As to `N#Cc1c(-c2cccs2)cc(-c2cnccn2)nc1SCC(=O)c1ccc(F)cc1`, the growth is 90.6% in assay [1]; 89.3% in assay [2]; 97.8% in assay [3]; 76.4% in [4]; 103% in assay [5]; 76% in assay [6]. The growth is 86.6% in [10], 88.6% in assay [8] and 105% in assay [9].

Regarding `Brc1ccccc1/C=N/Nc1nc(N/N=C/c2ccccc2Br)nc(N2CCOCC2)n1`, the growth in assay [1] was 105%; in assay [2], 95.1%; in [3] it was 96.8%; in assay [4] it was 108%; in [5] it was 103%; in [6] it was 112%. Besides, the values for the growth in assay [7], in [8] and in [9] were 86.6%, 61.3% and 86.1%, respectively.

For `O=C(NNc1nc2cc(F)cc(F)c2n2cccc12)c1cnccn1`, the growth in [1] was 24.6%; in assay [2], 29.3%; in assay [3], 30.2%; in assay [4], 14.5%; in assay [5], 1.69% (active); in assay [6] it was 26.1%. Further, the growth in assay [7] was 0.755% (active); in assay [10] it was 15%; in assay [8] it was 14.3%; in assay [9], 6.31% (active).

On to `CCOC(=O)c1c(NC(=O)c2ccccc2C(F)(F)F)sc2c1CCC(=O)C2`, for which the growth in assay [1] is 23.3%; in assay [2], 60.8%; in [3] it was 113%; in assay [4], 64.8%; in assay [5], 33.3%; in assay [6], 40.1%. In addition, the growth is 5.03% (active) in assay [7], 97.5% in [10], 104% in assay [8] and 56.7% in [9].

Turning to `CS(=O)(=O)c1ncc(-c2ccccc2)cn1`, the growth in assay [1] was 96%; in assay [2] it was 101%; in assay [3] it was 91.2%; in assay [4] it was 100%; in assay [5], 108%; in [6] it was 104%. In addition, the growth in assay [7] was 86.4%; in [8], 109%; in [9], 108%.

Take `C=CCn1c(SCC(=O)Nc2ccc(C(=O)/C=C/c3ccc(Br)cc3)cc2)nnc1-c1c[nH]c2ccccc12`: the growth in assay [1] is 90%; in assay [2], 84.7%; in assay [3], 93.7%; in [4], 92.7%; in assay [5], 95.4%; in assay [6], 86.4%. The results for the growth in [7], in assay [8] and in [9] were 82.5%, 102% and 109%, respectively.

In the case of `Cc1noc(C)c1CSc1nc2ccccc2n1-c1ccccc1`, the growth is 90.9% in assay [1]; 95.6% in assay [2]; 104% in assay [3]; 69% in [4]; 107% in [5]; 74.7% in assay [6]. For the same compound, the growth in [10] is 91.2%; in [8] it was 82.6%; in [9], 105%.

`O=C(Nc1ccc2c(ccn2Cc2ccccn2)c1)c1cnccn1`: the growth in [1] was 97%; in [2], 88.3%; in [3], 106%; in assay [4], 72.7%; in assay [5], 105%; in [6], 91.4%. The results for the growth in assay [10], in assay [8] and in assay [9] were 86.1%, 87.6% and 120%, respectively.

`O=C1CC(=O)N2CSCN(C(c3ccccc3)c3nc4ncncc4[nH]3)C2=N1` (centres undefined): the growth in assay [1] was 99.7%; in assay [2], 107%; in assay [3] it was 106%; in [4] it was 96.8%; in [5], 112%; in assay [6], 112%. Besides, the growth is 93.9% in assay [7], 105% in [10], 104% in assay [8] and 114% in assay [9].
